# Test results reported in the supplement of paper PMC10849652.
# Targets with a hit are over-represented here; the source holds about 7,900 in all. About 0.6% of all pairs of compound and target were hits. Unmarked numbers belong to inactive results.
# Compound: c1cn2cc(-c3ccc4cn[nH]c4c3)nc(Nc3ccc(N4CCOCC4)cc3)c2n1 [entospletinib]
# Assay: log2 fold change, soluble protein after heating vs DMSO (PISA); higher = thermal stabilisation; K562 cells, 10 uM, 30 min; active = over 0.2 and 3.5 SD of the protein, either way, in both replicates (recomputed)
# In short: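 K562 cells at 2×10^6 cells/mL were treated with 10 μM compound for 30 min. Aliquots were heated for 3 min across 48°C-58°C, pooled, and extracted in PBS with 0.5% NP-40 at 4°C; soluble protein was the supernatant after 21,000xg for 90 min. Soluble protein was quantified by TMTpro 16plex LC-MS/MS with channel sums equalised, and reported as log2 fold change in thermal stability against DMSO controls, with values from duplicates.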
# Sequence of UniProt Q8IZQ5 (Q8IZQ5 whole entry, looked up): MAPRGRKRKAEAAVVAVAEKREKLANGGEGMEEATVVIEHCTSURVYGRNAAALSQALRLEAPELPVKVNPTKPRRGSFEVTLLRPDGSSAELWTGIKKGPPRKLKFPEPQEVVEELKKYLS
# Sequence of UniProt Q02383 (Q02383 whole entry, looked up): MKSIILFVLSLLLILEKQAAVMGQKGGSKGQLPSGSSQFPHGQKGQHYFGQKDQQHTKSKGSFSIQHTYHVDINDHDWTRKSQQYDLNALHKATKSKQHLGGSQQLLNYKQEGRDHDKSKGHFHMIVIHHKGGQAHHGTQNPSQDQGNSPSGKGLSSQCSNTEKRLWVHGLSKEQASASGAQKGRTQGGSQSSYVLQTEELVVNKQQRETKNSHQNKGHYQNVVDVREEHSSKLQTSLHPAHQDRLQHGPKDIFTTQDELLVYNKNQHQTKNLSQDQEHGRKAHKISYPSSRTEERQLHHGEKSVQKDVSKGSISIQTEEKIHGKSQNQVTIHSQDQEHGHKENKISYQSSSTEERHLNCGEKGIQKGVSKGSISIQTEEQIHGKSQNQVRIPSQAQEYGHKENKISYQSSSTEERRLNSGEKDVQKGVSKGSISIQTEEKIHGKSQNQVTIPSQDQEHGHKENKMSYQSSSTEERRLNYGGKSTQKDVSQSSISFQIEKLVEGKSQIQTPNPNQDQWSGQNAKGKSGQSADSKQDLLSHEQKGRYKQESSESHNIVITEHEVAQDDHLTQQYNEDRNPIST
# Sequence of UniProt Q99590 (Q99590 whole entry, looked up): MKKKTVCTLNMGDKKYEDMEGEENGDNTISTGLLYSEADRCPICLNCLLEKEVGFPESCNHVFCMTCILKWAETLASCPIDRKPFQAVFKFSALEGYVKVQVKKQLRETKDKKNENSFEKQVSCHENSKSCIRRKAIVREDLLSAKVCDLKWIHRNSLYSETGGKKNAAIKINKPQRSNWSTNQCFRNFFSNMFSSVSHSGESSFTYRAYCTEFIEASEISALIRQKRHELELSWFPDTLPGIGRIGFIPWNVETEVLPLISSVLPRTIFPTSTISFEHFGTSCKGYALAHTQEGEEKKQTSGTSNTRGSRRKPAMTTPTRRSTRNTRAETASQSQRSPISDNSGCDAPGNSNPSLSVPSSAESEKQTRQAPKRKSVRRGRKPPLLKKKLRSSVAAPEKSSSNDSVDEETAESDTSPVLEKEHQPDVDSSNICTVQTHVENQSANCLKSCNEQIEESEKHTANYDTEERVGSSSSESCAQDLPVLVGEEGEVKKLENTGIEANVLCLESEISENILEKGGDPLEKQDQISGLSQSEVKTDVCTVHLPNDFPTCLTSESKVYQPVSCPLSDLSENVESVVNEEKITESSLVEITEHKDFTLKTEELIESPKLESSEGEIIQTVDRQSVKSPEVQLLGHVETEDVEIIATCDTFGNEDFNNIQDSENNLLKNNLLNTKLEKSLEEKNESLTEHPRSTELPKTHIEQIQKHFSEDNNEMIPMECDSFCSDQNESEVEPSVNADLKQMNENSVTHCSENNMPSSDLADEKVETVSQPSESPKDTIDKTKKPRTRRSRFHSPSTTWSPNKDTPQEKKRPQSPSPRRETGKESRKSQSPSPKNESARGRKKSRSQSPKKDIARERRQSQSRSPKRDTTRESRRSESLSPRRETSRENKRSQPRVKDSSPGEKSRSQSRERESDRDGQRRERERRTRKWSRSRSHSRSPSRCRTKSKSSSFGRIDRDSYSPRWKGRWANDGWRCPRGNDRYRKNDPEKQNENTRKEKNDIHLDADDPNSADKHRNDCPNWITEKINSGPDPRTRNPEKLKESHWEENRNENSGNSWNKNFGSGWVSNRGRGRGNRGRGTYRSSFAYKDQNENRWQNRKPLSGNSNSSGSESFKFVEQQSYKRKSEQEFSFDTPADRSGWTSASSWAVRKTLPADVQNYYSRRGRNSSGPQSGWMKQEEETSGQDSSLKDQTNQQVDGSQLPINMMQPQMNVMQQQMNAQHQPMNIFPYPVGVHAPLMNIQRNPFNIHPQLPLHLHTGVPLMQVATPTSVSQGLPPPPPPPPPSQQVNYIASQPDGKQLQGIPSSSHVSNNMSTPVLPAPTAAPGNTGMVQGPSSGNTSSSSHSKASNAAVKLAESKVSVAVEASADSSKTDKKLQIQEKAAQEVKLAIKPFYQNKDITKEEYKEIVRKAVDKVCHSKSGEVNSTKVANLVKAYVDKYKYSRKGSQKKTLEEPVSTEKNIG
# Sequence of UniProt Q8TC12 (Q8TC12 whole entry, looked up): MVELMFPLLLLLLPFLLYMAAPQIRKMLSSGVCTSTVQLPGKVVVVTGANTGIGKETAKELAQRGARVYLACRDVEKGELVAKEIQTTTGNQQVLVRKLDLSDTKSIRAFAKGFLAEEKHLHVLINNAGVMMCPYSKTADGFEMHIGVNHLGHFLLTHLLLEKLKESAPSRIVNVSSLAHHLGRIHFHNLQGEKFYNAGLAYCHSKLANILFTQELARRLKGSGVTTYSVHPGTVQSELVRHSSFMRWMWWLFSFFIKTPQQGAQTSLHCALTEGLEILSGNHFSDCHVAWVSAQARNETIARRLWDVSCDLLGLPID
# Sequence of UniProt P05543 (P05543 whole entry, looked up): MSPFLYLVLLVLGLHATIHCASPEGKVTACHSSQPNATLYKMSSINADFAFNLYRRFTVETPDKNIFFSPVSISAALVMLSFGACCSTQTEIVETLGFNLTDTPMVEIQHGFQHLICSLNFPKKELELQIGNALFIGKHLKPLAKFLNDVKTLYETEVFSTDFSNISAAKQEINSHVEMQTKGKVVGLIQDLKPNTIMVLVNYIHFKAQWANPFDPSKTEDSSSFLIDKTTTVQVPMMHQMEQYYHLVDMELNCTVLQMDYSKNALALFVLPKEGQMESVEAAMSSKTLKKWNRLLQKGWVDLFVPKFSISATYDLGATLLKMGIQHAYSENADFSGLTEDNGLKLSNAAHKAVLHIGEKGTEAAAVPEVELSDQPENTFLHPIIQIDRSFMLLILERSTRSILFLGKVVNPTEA
# Sequence of UniProt Q8NBN7 (Q8NBN7 whole entry, looked up): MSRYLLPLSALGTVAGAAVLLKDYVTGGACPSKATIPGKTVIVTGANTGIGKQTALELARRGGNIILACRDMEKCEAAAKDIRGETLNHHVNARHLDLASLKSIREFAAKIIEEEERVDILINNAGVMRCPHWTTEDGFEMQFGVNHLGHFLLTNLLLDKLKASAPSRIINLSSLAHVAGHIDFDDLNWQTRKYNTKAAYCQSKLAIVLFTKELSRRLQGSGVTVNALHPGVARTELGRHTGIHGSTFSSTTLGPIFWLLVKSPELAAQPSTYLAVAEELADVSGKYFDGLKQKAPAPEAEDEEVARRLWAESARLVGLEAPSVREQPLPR
# Sequence of UniProt O75792 (O75792 whole entry, looked up): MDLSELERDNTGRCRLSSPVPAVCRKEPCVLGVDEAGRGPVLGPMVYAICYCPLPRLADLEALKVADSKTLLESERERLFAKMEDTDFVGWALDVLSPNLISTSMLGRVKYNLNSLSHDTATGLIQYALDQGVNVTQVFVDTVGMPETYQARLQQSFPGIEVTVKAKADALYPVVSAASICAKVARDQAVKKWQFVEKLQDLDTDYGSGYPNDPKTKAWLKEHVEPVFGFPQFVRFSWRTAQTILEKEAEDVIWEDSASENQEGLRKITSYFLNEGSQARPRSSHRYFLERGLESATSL
# Sequence of UniProt Q06609 (Q06609 whole entry, looked up): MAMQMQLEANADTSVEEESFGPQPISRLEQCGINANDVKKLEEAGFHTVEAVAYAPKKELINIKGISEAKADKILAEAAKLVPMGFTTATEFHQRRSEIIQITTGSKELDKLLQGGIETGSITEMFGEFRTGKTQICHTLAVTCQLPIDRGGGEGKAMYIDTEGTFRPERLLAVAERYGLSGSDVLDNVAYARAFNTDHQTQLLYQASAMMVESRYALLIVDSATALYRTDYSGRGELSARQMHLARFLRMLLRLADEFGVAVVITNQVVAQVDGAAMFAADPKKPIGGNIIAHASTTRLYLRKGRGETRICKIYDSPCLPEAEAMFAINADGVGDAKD
# Sequence of UniProt Q5VTB9 (Q5VTB9 whole entry, looked up): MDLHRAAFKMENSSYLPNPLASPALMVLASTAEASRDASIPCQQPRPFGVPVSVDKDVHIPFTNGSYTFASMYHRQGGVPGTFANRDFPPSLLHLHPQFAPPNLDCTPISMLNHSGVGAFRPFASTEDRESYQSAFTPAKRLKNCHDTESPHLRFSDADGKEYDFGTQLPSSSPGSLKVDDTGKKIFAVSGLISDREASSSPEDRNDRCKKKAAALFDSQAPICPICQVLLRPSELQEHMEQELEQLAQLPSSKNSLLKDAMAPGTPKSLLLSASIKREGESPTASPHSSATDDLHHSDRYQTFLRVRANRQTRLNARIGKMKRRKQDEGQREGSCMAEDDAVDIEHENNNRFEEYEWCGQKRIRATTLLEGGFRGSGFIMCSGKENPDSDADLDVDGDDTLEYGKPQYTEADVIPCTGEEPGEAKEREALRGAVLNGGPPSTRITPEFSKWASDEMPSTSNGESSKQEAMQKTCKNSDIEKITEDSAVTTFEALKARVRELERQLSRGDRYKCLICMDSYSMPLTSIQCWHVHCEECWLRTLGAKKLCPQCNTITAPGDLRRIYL
# Sequence of UniProt Q96EE3 (Q96EE3 whole entry, looked up): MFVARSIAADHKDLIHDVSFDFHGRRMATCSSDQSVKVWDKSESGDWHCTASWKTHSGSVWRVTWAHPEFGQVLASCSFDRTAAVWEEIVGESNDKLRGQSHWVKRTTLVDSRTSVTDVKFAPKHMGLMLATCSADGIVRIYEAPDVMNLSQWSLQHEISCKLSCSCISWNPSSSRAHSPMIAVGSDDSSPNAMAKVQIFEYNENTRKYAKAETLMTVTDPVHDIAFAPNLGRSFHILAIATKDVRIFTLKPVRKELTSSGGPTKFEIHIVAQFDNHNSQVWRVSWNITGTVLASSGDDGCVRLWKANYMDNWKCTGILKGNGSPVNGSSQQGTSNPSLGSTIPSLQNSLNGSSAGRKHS
row,Target,log2 fold change
1,RRP36 (UniProt Q96EU6),0.118
2,RAB33B (UniProt Q9H082),-0.018
3,SEMG2 (UniProt Q02383),-0.048
4,SCAF11 (UniProt Q99590),0.185
5,RBM27 (UniProt Q9P2N5),0.054
6,RNF220 (UniProt Q5VTB9),-0.021
7,RNASEH2A (UniProt O75792),0.011
8,SEH1L isoform 1 (UniProt Q96EE3),0.007
9,RDH11 (UniProt Q8TC12),0.082
10,RPS25 (UniProt P62851),0.075
11,RDH13 (UniProt Q8NBN7),-0.009
12,SERPINA7 (UniProt P05543),0.273
13,SELENOH (UniProt Q8IZQ5),-0.143
14,SEC16A isoform 5 (UniProt O15027),0.069
15,RAD51 (UniProt Q06609),-0.127
